# Assay outcomes: PubChem BioAssay, several laboratories
# MEKK3 PB1 HTS: raises or lowers MEK5 binding to the human MEKK3 PB1 domain | hit rate 1.4% among 290,000 | binding response (% of control), % at 10 µM | AID 1529 | bead-based flow cytometry, Alexa488-MEK5 binding to MEKK3; actives lie on both sides; 0 = blocked by unlabeled MEK5, 100 = vehicle | Q99759;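 active means binding response more than 3 SD above or below the average of its plate-row segment, actives on both sides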;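 further: Alexa488 bead fluorescence after subtracting the streptavidin-only scavenger bead signal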
# MEKK2wt PB1 HTS: raises or lowers MEK5 binding to wildtype human MEKK2 PB1 domain; hit rate 1.1% among 290,000; binding response (% of control), % at 10 µM; bead flow cytometry, Alexa488-MEK5 binding to MEKK2 WT; actives lie on both sides; in the data active means binding response below about 67% or above about 130%
# dFosB activator: enhances mouse delta FosB homodimer DNA binding | purified delta FosB, TAMRA-CDK5 oligo fluorescence polarization; percent of positive-control signal above neutral wells | activation, % at 25 µM | hit rate 0.99% among 340,000;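 active means mean activation above about 17%, with every replicate also reaching it, limit read from the data, passing the limit was not always enough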
# Target sequence (P13346 whole entry, looked up): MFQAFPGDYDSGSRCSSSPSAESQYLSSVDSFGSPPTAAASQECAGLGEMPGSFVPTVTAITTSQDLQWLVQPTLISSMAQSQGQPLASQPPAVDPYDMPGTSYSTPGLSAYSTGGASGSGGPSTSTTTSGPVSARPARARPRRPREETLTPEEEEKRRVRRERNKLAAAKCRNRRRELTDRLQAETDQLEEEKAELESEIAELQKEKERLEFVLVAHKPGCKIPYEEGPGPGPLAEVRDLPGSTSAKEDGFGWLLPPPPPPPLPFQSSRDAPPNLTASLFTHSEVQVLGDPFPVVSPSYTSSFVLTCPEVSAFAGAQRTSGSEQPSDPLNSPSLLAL
# MEKK2mut PB1 HTS: signal of MEK5 binding to mutant human MEKK2 PB1 domain; AID 1530; percent response, % at 10 µM; bead flow cytometry, Alexa488-MEK5 binding to MEKK2 mutant; hit rate 0.35% among 290,000; in the data active means percent response above about 24%, passing the limit was not always enough
# FID counter: counter-screen for HCV NS3 helicase inhibitors: DNA intercalator displacement; hit rate 0.17% among 290,000; DNA fluorescent intercalator displacement, fluorescence; inhibition, % at 7.9 µM; AID 1845; in the data active means inhibition above about 37%;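 further: 0% = vehicle and 100% = reference compound; higher means more ethidium bromide displaced from hairpin DNA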
# * hit, by the source's call; ? = inconclusive; · = no result shown; [ ] = remark or other dose. In the library only some 2.9% were active in any assay of this set; here they are far more common.
SMILES,MEKK3 PB1 HTS,MEKK2wt PB1 HTS,dFosB activator,MEKK2mut PB1 HTS,FID counter
CCCN1CCN(C(=O)C2CCN(S(=O)(=O)c3ccc4c(c3)NC(=O)C(C)S4)CC2)CC1 (stereo unspecified),100.0,51.0*,-9.5,25.0*,-4.7
CCOc1ccc(CN(C)CC(O)COC(c2ccc(OC)cc2)c2ccc(OC)cc2)cc1 (stereo unspecified),112.0,180.0*,?,35.0*,28.6
O=C(O)CCCN=Cc1c(O)c2ccccc2oc1=O,96.0,103.0,1.5,-1.0,-4.2
Fc1ccc(NC(=S)NN=Cc2ccccc2Cl)cc1,·,·,-3.0,·,·
O=C1CCCN1CCCNC(=S)Nc1ccc(Br)cc1Cl,87.0,92.0,-7.5,-7.0,-0.2
CC(=O)Nc1sc(N/N=C\c2ccc(O)cc2)nc1-c1cccs1,105.0,98.0,-6.6,3.0,-10.8
C/C(Cc1ccccc1)=N\NC(=O)CNC(=O)c1ccccc1F,102.0,99.0,0.0,-3.0,-6.4
C#CCOCCOCCOCCNc1nc(N2CCN(C(=O)[C@H](CCC(=O)O)n3cc(C(N)Cc4ccc(O)cc4)nn3)CC2)nc(N2CCN(C(=O)[C@H](CCC(=O)O)n3cc(C(N)[C@H](C)CC)nn3)CC2)n1 (stereo partly specified),90.0,86.0,-1.9,-11.0,-30.8
CCCCCC(=O)Nc1ccc(C(=O)COC(=O)CN2C(=O)NC3(CCCC3)C2=O)cc1,·,·,-4.0,·,·
Fc1ccc(C2Nc3cccc4cccc(c34)N2)cc1,102.0,98.0,24.8*,-4.0,-4.5
CCN(CC)CCN(C(=O)c1cc2ccccc2cc1OC)c1nc2ccc(OC)cc2s1,103.0,148.0*,-4.5,26.0*,43.9*
CCN(CC)CCN(C(=O)c1cc2ccccc2cc1OC)c1nc2ccc(F)cc2s1,104.0,140.0*,-9.0,20.0,29.4
CCOC(=O)c1c(C)[nH]c(C(=O)OCC(=O)Nc2sccc2C(N)=O)c1C,·,·,21.8*,·,·
COc1ccccc1CNC(=O)COC(=O)c1cccnc1SCC(=O)NCc1ccccc1OC,103.0,97.0,40.5*,-1.0,-9.1
CCN(CC)CCCNc1ccc(-c2nnc(-c3ccc(OCC(C)C)cc3)o2)cn1,106.0,165.0*,-2.3,36.0*,15.3
O=c1cc(N2CCN(c3ccccc3F)CC2)[nH]c(=O)n1-c1ccc(Br)cc1,104.0,109.0,10.1,13.0,-3.2
CCC1CCCCN1CCCNC(=O)C1CCN(c2nnc(-n3cccc3)s2)CC1 (stereo unspecified),102.0,141.0*,-4.3,14.0,18.6
O=C(C[n+]1ccccc1)Nc1ccc(Oc2ccccc2)cc1,98.0,94.0,0.4,-12.0,36.7*
COc1ccc(NS(=O)(=O)c2cc(NC(=O)c3cc(F)c(F)cc3Cl)ccc2N2CCOCC2)cc1,·,·,20.7*,·,·
CCC(OC(=O)c1nsc(Cl)c1Cl)C(=O)NC(C)(C)C (stereo unspecified),104.0,12.0*,-2.3,18.0,-4.5
CCOC(=O)/C(=C/c1ccc(OC(=O)c2ccccc2)cc1)C(C)=O,97.0,4.0*,-7.9,11.0,-2.2
O=C(Nc1ccc(F)cc1F)c1c(C(F)(F)F)ccnc1Oc1ccc(Cl)cc1,94.0,100.0,-0.7,-1.0,-7.1
COc1ccc(/C=N/NC(=O)c2ccc(COc3cccc4cccnc34)cc2)cc1O,92.0,94.0,6.1,-11.0,-35.3
CN(C)CCCN(C(=O)c1ccc(C(=O)c2ccccc2)cc1)c1nc2cc3c(cc2s1)OCO3,109.0,170.0*,24.6*,38.0*,44.2*
Cc1cc2cc(CNC(=O)c3ccc4c(c3)OCO4)ccc2[nH]1,84.0,-9.0*,-3.4,-5.0,-0.8
SMILES,MEKK3 PB1 HTS,MEKK2wt PB1 HTS,dFosB activator,MEKK2mut PB1 HTS,FID counter
CN(C)c1ccc(C=c2c3ccccc3n3c2cc(-c2ccc(Cl)cc2)[n+]3C)cc1,·,·,49.8*,·,·
COc1ccc(-c2c(C#Cc3ccsc3)c3cc(-c4ccc5[nH]ccc5c4)ccc3n2C)cc1,·,·,17.2*,·,·
O=C1C2C3C=CC(C4CC34)C2C(=O)N1c1ccc2c(c1)OCO2 (stereo unspecified),101.0,98.0,-3.2,1.0,-6.6
O=C(Cn1c2ccccc2c(=O)c2ccccc21)N/N=C/c1cc([N+](=O)[O-])ccc1N1CCCCC1,101.0,107.0,-1.3,2.0,1.1
Cc1sc(N)nc1-c1ccc2c(c1)OCCO2,103.0,105.0,-0.7,12.0,-1.2
COc1ccc(OCCn2c(=N)n(CCO)c3ccccc32)cc1,107.0,107.0,-2.1,10.0,8.2
Brc1ccc(-c2csc(/N=C/N3CCCC3)n2)cc1,102.0,98.0,-11.2,0.0,-12.5
CCN(CC)c1nc(Nc2ccc([N+](=O)[O-])cc2)nc(N(CC)CC)n1,107.0,109.0,-8.5,19.0,-6.3
COc1ccc(N=c2scc(-c3ccc(S(=O)(=O)N4CCOCC4)cc3)n2CCCO)cc1,2.0*[inhibitor],3.0*[inhibitor],·,-36.0,-13.7
Cc1cc(-c2nnc(SCCC(=O)Nc3ccccc3)o2)no1,99.0,100.0,-4.8,-3.0,-13.9
Cc1cc(SCC(=O)c2ccc3c(c2)OCO3)nc2ccccc12,113.0,38.0*,1.7,39.0,-8.1
CCN1CCN(S(=O)(=O)c2cc(OCC(=O)NC3CCCCC3)c(C)cc2Cl)CC1,3.0*[inhibitor],3.0*[inhibitor],-10.0,-15.0,4.0
Cc1ccc2c(C(=O)CN3CCCCC3CCO)c(C)[nH]c2c1 (stereo unspecified),101.0,101.0,-2.7,0.0,6.0
CCOc1cc(/C=C2\C(=O)N(CCc3ccc(OC)c(OC)c3)C(C)=C2C(=O)OC)ccc1O,60.0*[inhibitor],95.0,-9.2,-1.0,-23.1
Cc1ccc(N(CC(=O)Nc2ccc(Br)c(C)c2)S(=O)(=O)c2c(C)[nH]c(=O)[nH]c2=O)cc1,94.0,95.0,-9.1,-12.0,-33.0
Cc1ccc(N2CC(C(=O)NCCS(=O)(=O)N3CCN(c4ccc(F)cc4)CC3)CC2=O)cc1 (stereo unspecified),101.0,109.0,9.5,3.0,-8.4
CC1(C)OC(=O)C(=Cc2ccc(-c3ccc(S(N)(=O)=O)cc3)o2)C(=O)O1,2.0*[inhibitor],2.0*[inhibitor],1.9,-42.0,-10.7
O=C(COC(=O)/C=C/c1ccc(F)cc1)Nc1ccc2[nH]c(=O)[nH]c2c1,·,·,5.9,·,·
COC(=O)C/C=N/N=C1/NC(=O)/C(=C/C(=O)O)S1,96.0,1.0*,-0.1,3.0,-2.6
CCOc1ccc2nc(N(CCN(CC)CC)C(=O)/C=C/c3cccs3)sc2c1,109.0,157.0*,9.2,16.0,26.8
C/C=C(\C)C(=O)NCCN1C2=NC[C@H](C(C)C)N2C[C@@H]1Cc1ccc(OC)cc1,91.0,123.0,1.4,10.0,10.1
O=C(CN1C(=O)NC2(CCCC2)C1=O)Nc1nc(-c2ccc(F)cc2)cs1,95.0,99.0,0.4,-3.0,-10.9
C#CCOCCOCCOCCNc1nc(N2CCN(C(=O)C([C@@H](C)CC)n3cc(C(N)CC(C)C)nn3)CC2)nc(N2CCN(C(=O)[C@H](CCC(=O)O)n3cc(C(N)CC(C)C)nn3)CC2)n1 (stereo partly specified),101.0,101.0,-17.7,6.0,14.8
CC(C(=O)OCc1nnc(-c2ccccc2)o1)N1C(=O)c2ccccc2C1=O (stereo unspecified),96.0,100.0,5.9,3.0,-24.4
